From PubChem
CYP2C19 inhib – blocks human cytochrome P450 2C19; AID 778; CYP2C19 Supersomes, luciferin-H EGE luminescence, 30 min; inhibition, % at 5 µM; hit rate 21% among 96,000;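 active = CYP2C19 inhibition above a set limit at 5 µM in the primary screen, cut at about 50% in these data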;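 note: plate controls were negative control wells for no effect and 2.5 mM tranylcypromine positive control for full effect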
Target sequence (P33261 whole entry, looked up): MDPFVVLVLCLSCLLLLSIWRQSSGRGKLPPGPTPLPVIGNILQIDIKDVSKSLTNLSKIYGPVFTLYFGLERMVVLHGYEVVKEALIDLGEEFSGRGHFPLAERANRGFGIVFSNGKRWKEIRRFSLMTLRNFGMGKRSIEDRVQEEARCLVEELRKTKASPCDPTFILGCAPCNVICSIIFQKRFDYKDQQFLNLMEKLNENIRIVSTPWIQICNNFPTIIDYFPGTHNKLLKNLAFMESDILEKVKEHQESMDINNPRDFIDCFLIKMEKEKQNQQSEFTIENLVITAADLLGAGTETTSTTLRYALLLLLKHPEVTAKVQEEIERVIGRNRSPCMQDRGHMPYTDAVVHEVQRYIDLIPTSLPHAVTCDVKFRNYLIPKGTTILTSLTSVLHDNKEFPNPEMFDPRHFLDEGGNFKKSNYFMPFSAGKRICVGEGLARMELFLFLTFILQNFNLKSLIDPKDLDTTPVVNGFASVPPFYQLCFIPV
CYP2C19 activ – increases human CYP2C19 enzyme activity | 96,000 tested, under 10 active | recombinant CYP2C19, luciferin-H EGE luminescence; active compounds read high; 0 = fully inhibited enzyme, 1 = untreated enzyme | P33261 | activation factor at 5 µM | AID 1025;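 active = activation factor of at least 2 at 5 µM in the primary screen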;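 note: 0 = wells with 2.5 mM tranylcypromine and 1 = vehicle-only wells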
Cav32 inh – blocks human Cav3.2 T-type calcium channel; O95180; Cav3.2-expressing cells, Fluo-4 calcium fluorescence FDSS; active compounds read low; B-score at 10 µM; hit rate 4% among 100,000; AID 449739;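 active = single-dose well whose peak fluorescence ratio is a statistical outlier from its plate by either plate-standardised score or position-corrected B-score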
CYP2C9 act – activators of human CYP2C9; recombinant CYP2C9, luciferin-H conversion, luminescence; active compounds read high; factor 1 = untreated enzyme, 0 = blocked; P11712; hit rate 1.4% among 96,000; AID 1024; activation factor at 5 µM;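 active = activation factor of 2 or more for CYP2C9 at a 5 µM dose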;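 note: 0 = sulfaphenazole-blocked wells and 1 = vehicle-only wells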
CYP2C9 inh – inhibitors of human CYP2C9; CYP2C9 Supersomes, luciferin-H conversion, luminescence; inhibition, % at 5 µM; hit rate 20% among 96,000; AID 777;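 active = blocking of liver enzyme CYP2C9 beyond about 50% at 5 µM, limit read from the data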
* marks the source's active call; other numbers are inactive results; x = not tested or not shown. Sampled rows, rich in hits. Any-hit rate of the full collection: about 27%.

SMILES	CYP2C19 inhib	CYP2C19 activ	Cav32 inh	CYP2C9 act	CYP2C9 inh
O=C(NCCCN1CCCC1=O)c1cncc(Br)c1	-12.6	1.1	0.169	1.1	-8.4
COc1cc(/C=N/NC(=O)CNC(=O)c2ccccc2)ccc1OC(=O)c1cccs1	27.3	0.7	-0.453	0.6	38.5
CC(=O)Oc1c(S(=O)(=O)c2ccc(C)cc2)c(C)nn1-c1ccccc1	7.9	0.9	-0.382	0.2	78.1*
COCCn1c(C)cc(C(=O)COC(=O)c2cc3c(s2)CCC3)c1C	56.8*	0.4	-2.11	1.1	-6.9
O=C(C1CCC1)N1CCc2cc(S(=O)(=O)N3CCN(c4ccccn4)CC3)ccc21	-0.2	1	-2.02	0.6	40.1
COc1ccc(C(=O)c2ccccc2)cc1Br	49.9	0.5	-1.03	2.2*	-119.3
CCCCCCOC(=O)C1=C(C)NC(=O)NC1c1ccc(O)cc1 (centres undefined)	70.3*	0.3	x	0.2	80.6*
Cc1cc(N2CCN(C)CC2)nc2ccc(NC(=O)CCC(=O)NCc3ccco3)cc12	-4.6	1	0.6	1.1	-5.3
N#Cc1c(NC(=O)CSc2n[nH]c(N)n2)oc(-c2ccccc2)c1-c1ccccc1	17.8	0.8	-3.59	0.5	51.3*
Cc1nn(Cc2cccc(C(=O)NC34CC5CC(CC(C5)C3)C4)c2)c(C)c1Br	x	x	-6.37*	x	x
N#Cc1c(NC(=O)CSc2ncn(-c3ccccc3)n2)sc2c1CCCC2	81.2*	0.2	0.358	0.1	90.5*
O=C1COc2ccccc2N1Cc1ccccc1Cl	80.0*	0.2	-1.76	0.8	21.8
COc1ccc(NC(=S)NCCSc2ccc(Cl)cc2)c(OC)c1	44.5	0.6	-1.86	1.5	-48.9
COc1ccccc1Cn1c(=O)c2ccccc2n2c(Sc3ncnc4sccc34)nnc12	60.7*	0.4	1.56	0.4	57.4*
CCn1c2ccccc2c2cc(N=C3SC(CC(=O)Nc4ccccc4OC)C(=O)N3C)ccc21 (centres undefined)	37.5	0.6	-0.432	0.1	87.1*
Cc1cccc(C(=O)NC2CCN(C(=O)N3CCOCC3)CC2)c1	-10.4	1.1	-0.591	1.1	-12.4
CCCNC(=O)C(CC)NS(=O)(=O)c1ccc(OC)cc1 (centres undefined)	1.1	1	x	0.8	16.3
COc1ccc(C(CNC(=O)c2cccc(Br)c2)N2CCCC2)cc1 (centres undefined)	40.4	0.6	x	0.9	7.0
Cc1cccc2cc(C(c3nnnn3CC3CCCO3)N3CCOCC3)c(=O)[nH]c12 (centres undefined)	-4.1	1	0.131	1	-4.2
O=S(=O)(NCc1ccc2c(c1)OCO2)c1cnc[nH]1	69.9*	0.3	-0.289	0.1	92.3*
C=CCSc1nnc2c(n1)OC(c1cccnc1)Nc1ccccc1-2 (centres undefined)	-3.0	1	0.744	1	0.2
COc1ccc(OC)c(C(=O)c2ccc(C(=O)c3cc(OC)ccc3OC)cc2)c1	7.4	0.9	0.0128	0.6	35.8
Clc1ccc(OCc2nc(-c3ccncc3)no2)c(Br)c1	94.3*	0.1	x	0.1	94.7*
CC(C)N(Cc1nnc(-c2ccccc2Cl)o1)C(=O)c1cccc(C#N)c1	37.5	0.6	x	0.8	21.6
Cc1cc(C)c2c(=O)[nH]c(SCC(=O)Nc3ccc(N(C)C)cc3)nc2n1	41.8	0.6	0.0578	0.4	58.3*
SMILES	CYP2C19 inhib	CYP2C19 activ	Cav32 inh	CYP2C9 act	CYP2C9 inh
Clc1cccc(CSc2nnc(-c3ccccn3)n2Cc2ccco2)c1	50.1*	0.5	-7.57*	0.2	84.6*
COc1ccc(OC)c(C2C3=C(N=C4SCC(=O)N42)c2ccccc2CC3)c1 (centres undefined)	44.2	0.6	-1.25	0.5	47.3
CCOC(=O)CN1C(=O)N[C@@H](c2cccc(C(F)(F)F)c2)C(C(=O)OC)=C1C	x	x	0.376	x	x
COc1ccccc1NS(=O)(=O)c1cc(C(=O)NCc2ccco2)ccc1C	61.1*	0.4	0.676	0.7	28.3
COc1ccc2cc(CN(CC3COCCO3)S(=O)(=O)c3ccccc3)c(=O)[nH]c2c1 (centres undefined)	3.1	1	0.602	0.2	84.9*
CC(=O)c1c(C)oc2ccc(O)c(CN3CCOCC3)c12	19.7	0.8	0.673	1	-0.2
CCOC(=O)c1cc2sccc2n1CC(=O)N1CCN(C(=O)c2ccco2)CC1	30.4	0.7	-0.303	0.6	41.3
O=C(COc1ccc(Cl)cc1)NCc1nnc(SCC(=O)N2CCCc3ccccc32)o1	-2.9	1	-0.852	0.8	17.6
CC(CCc1ccccc1)NC(=O)c1ccccc1 (centres undefined)	66.4*	0.3	0.647	0.1	91.3*
COc1ccc(NC(=O)Cn2nnc(-c3ccccc3NC(=O)C3CC3)n2)cc1	94.1*	0.1	-0.173	0.6	43.7
COc1ccc(/C=N/NC(=O)C(=O)NCc2cccnc2)cc1OC	-6.5	1.1	0.349	1	-2.4
Cc1cc(SCC(=O)N/N=C/c2ccc(O)c(O)c2O)c(C)cc1Br	9.5	0.9	-4.52	0.9	14.7
CCOc1ccc(N2CC(C(=O)Oc3ccccc3)CC2=O)cc1 (centres undefined)	x	x	0.443	x	x
O=C(Nc1ccccc1)OCC1CCCN2CCCCC12 (centres undefined)	-10.9	1.1	-0.0843	1.4	-38.8
COCC(=O)N(Cc1cc2cc(OC)ccc2[nH]c1=O)c1ccc(C)cc1	36.0	0.6	0.507	0.4	58.8*
C=CCc1cccc(Cl)c1OCCON1C(=O)CCC1=O	55.1*	0.4	1.68	0.8	21.4
Cc1ccc(C)c(N2CCN(C(=O)CCn3c(=S)[nH]c4cc5c(cc4c3=O)OCO5)CC2)c1	42.4	0.6	-0.802	0.2	78.7*
O=C(Nc1ccc(F)cc1)c1cc(S(=O)(=O)N2CCCCC2)cs1	26.9	0.7	-5.17	0.5	49.2
O=C(Nc1cccc(-c2cn3cccnc3n2)c1)c1ccc(Br)o1	-2.8	1	-0.017	0.4	58.4*
Cn1cccc1Cc1nnc(SCC(=O)Nc2ccc(F)cc2)n1-c1ccc(F)cc1	10.3	0.9	-4.19*	0.7	28.4
CCc1ccc2c(c1)[C@]1(C(=O)N2)[C@@H]2C(=O)N(Cc3ccccc3)C(=O)[C@@H]2[C@@H]2CCCN21	75.0*	0.3	-1.46	0.3	67.7*
O=C1/C(=C/c2ccncc2)SC(=S)N1C1CCS(=O)(=O)C1 (centres undefined)	75.3*	0.2	0.766	0.6	41.6
Cc1cc(C(F)(F)F)nn1CC(=O)NNC(=S)Nc1cccc(Cl)c1	20.7	0.8	-2.22	0.5	49.2
CC(=O)Nc1ccc(S(=O)(=O)N2CCc3ccccc3C2)cc1	65.0*	0.3	-2.64	1.6	-58.1
CCC(=O)Nc1ccc(C(=O)CSc2nc3ccccc3cc2CC)cc1	3.1	1	1.2	0.1	88.5*
S=C(NCCC(c1ccccc1)c1ccccc1)Nc1cccc(Cl)c1	80.8*	0.2	-4.14	0.2	81.2*
COc1ccc(OC)c2c(C)cc(NCCN3CCOCC3)nc12	8.8	0.9	0.27	1.1	-5.9
COc1ccc(CNC(=O)c2cccc(N3CCCC3=O)c2)cc1	71.6*	0.3	0.746	0.3	71.4*
O=C(O)c1ccc(Cl)c(NC(=O)C2CCCN2S(=O)(=O)c2cccc3nsnc23)c1 (centres undefined)	-19.3	1.2	1.14	1	-4.2
Cc1ccc(-n2c(C)cc(C)c(C#N)c2=O)cc1Cl	11.9	0.9	1.15	0.9	8.1
